Screens from PubChem.
PAX8 inh HTS – inhibitors of PAX8-driven TPO luciferase reporter, primary screen, RMG-I cells, single concentration | 360,000 tested, 1.2% active | SteadyGlo, 24 h | inhibition, % at 12.6 µM | AID 652154, 2013;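 active = mean replicate inhibition at least 60% with every replicate also reaching 60%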;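 note: luciferase light reporting Pax8 driven TPO promoter activity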
FXN GAA850 act – FXN promoter activators, primary screen, cell-based, luciferase luminescence, HEK293 lucGAA850; HEK293 lucGAA850 FXN promoter luciferase reporter, 24 h; percent of 10 µM SAHA response; activation, % at 6 µM; 360,000 tested, 0.56% active; AID 540364, 2011;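 active = activation above the average of all compounds screened plus 3 SD, cutoff fixed separately per campaign, cut at about 7.5% in these data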
F508del corr – F508del CFTR correction, initial screen, CFBE line, single point; CFBE cells, YFP halide quenching; stimulated with forskolin plus potentiator P3; % fluorescence drop versus neutral controls; activity (quench increase), % at 7.58 µM; 350,000 tested, 0.36% active; AID 720511, 2013;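 active = mean added fluorescence quench of at least 8% versus neutral control, with both replicates also reaching 8%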;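 note: cells transiently co-express mutant CFTR-F508del with the halide-sensitive YFP; corrector assay measuring rescue of mutant channel to the surface after 24 h compound exposure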
Env fusion inh – inhibitors of HIV-1 Env-driven cell-cell fusion, primary screen, HeLa-JRFL effector, CEM21 target cells, luciferase. 360,000 tested, 1.1% active. inhibition, % at 12.3 µM;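 active = mean replicate inhibition score of at least 50 and every replicate individually at or above 50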
EWS-Fli inh – EWS/Fli-driven NR0B1 reporter inhibitors, primary screen, A673 cells, NR0B1 luciferase, luminescence, MLPCN library; viability-normalised; inhibition, % at 12.6 µM; 350,000 tested, 0.67% active;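 active = mean inhibition of at least 50% after viability correction, with every replicate also passing that limit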;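 note: firefly luciferase signal divided by Alamar Blue viability fluorescence both relative to DMSO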
Of the large screens only hits and unclear results are named; the others gave an inactive call; ! = not active in a repeat. In the library only some 2.5% were active in any assay of this set; here they are far more common.

Cc1nn(S(=O)(=O)c2ccc(Cl)cc2)c(C)c1Sc1ccc([N+](=O)[O-])cc1	F508del corr 14.9
C[C@@H]1CN([C@H](C)CO)C(=O)c2cc(NC(=O)Nc3cccc4ccccc34)ccc2O[C@H]1CN(C)S(=O)(=O)c1cccs1	none (no result: PAX8 inh HTS, FXN GAA850 act, Env fusion inh)
Cc1cc(C(=O)Nc2ccc3c(c2)C(=O)N(C)[C@H]2CC[C@H](CC(=O)N[C@@H](C)c4ccccc4)O[C@H]2CO3)no1	none (no result: FXN GAA850 act)
Cc1ccc(NC(=O)/C=C/c2ccc(S(=O)(=O)N3CCOCC3)cc2)cc1S(=O)(=O)N(C)C	PAX8 inh HTS 66.5
Cc1noc(C)c1NC(=O)N1C[C@@H](O)COC[C@@H]2O[C@@H](CC(=O)NCC3CCCCC3)CC[C@H]21	none (no result: FXN GAA850 act, Env fusion inh)
O=C(C[C@H]1C=C[C@@H](NC(=O)c2ccccc2)[C@@H](CO)O1)NCc1ccc(Oc2ccccc2)cc1	none (no result: PAX8 inh HTS, FXN GAA850 act, Env fusion inh)
CC(C)NC(=O)N(C)C[C@@H]1OCCCC[C@@H](C)Oc2ccc(NS(=O)(=O)c3ccccc3)cc2C(=O)N([C@@H](C)CO)C[C@H]1C	none (no result: FXN GAA850 act)
S=c1[nH]nc(C2CCCCC2)n1/N=C/c1ccncc1	Env fusion inh 56
O=C(Nc1cc(F)ccc1F)N[C@@H]1CC[C@@H](CCn2cc(C3CCCCC3)nn2)O[C@@H]1CO	none (no result: FXN GAA850 act)
CCC/C(=C1/c2ccccc2C(=O)N1c1ccccc1)c1ccc2c(c1)OCCO2	EWS-Fli inh 62.0
O=C1CN(S(=O)(=O)c2ccccc2)C[C@@H]2[C@H](c3ccc(C4=CCCC4)cc3)[C@@H](CO)N12	none (no result: PAX8 inh HTS, FXN GAA850 act, Env fusion inh)
Cc1ccc(C(=O)Nc2cccc(C(F)(F)F)c2)cc1Nc1cnccn1	F508del corr 10
COc1cc(NC(=O)c2cc(C)on2)cc(C(=O)Nc2cccc(C(F)(F)F)c2)c1	PAX8 inh HTS 86
COc1ccccc1-c1c(-c2ccc(O)cc2O)n[nH]c1C(F)(F)F	Env fusion inh 93
Cc1cc(C(=O)Nc2ccc3c(c2)C(=O)N(C)[C@H]2CC[C@H](CC(=O)NCc4ccc(-c5ccccc5)cc4)O[C@H]2CO3)no1	Env fusion inh inconclusive (no result: FXN GAA850 act, F508del corr)
O=C(C[C@@H]1C[C@@H]2c3cc(NC(=O)NC4CCCC4)ccc3O[C@@H]2[C@H](CO)O1)NCc1cccnc1	none (no result: FXN GAA850 act, Env fusion inh)
COc1cc([C@@H]2c3cc4c(cc3[C@@H](O[C@@H]3O[C@@H]5CO[C@@H](C)O[C@H]5[C@H](O)[C@H]3O)[C@H]3COC(=O)[C@H]23)OCO4)cc(OC)c1O	EWS-Fli inh 53.9
CC(C)NC(=O)Nc1ccc2c(c1)C(=O)N([C@H](C)CO)C[C@@H](C)[C@H](CN(C)C)O2	none (no result: FXN GAA850 act, EWS-Fli inh)
Cc1sc2nc(CSCC(=O)Nc3c(F)cccc3F)[nH]c(=O)c2c1C	none (no result: Env fusion inh)
N#C[C@H]1[C@@H](c2ccc(C#CC3CCCCC3)cc2)[C@@H](CO)N1S(=O)(=O)c1ccccc1	PAX8 inh HTS 79 (no result: FXN GAA850 act)
C=CC[C@@H](CC(=O)N[C@H](CO)Cc1ccccc1)C(=O)N[C@H](COC(=O)[C@@H](CC=C)Cc1ccc(F)cc1)Cc1c[nH]c2ccccc12	PAX8 inh HTS 87.7
COc1ccccc1-c1nnc2sc(C3CCCCC3)nn12	none (no result: PAX8 inh HTS, F508del corr, EWS-Fli inh)
COc1ccc(S(=O)(=O)N2CCCCC2)cc1NC(=O)CN(C)C1CCCCC1	none
C[C@H](CO)N1C[C@H](C)[C@H](CN(C)C(=O)CN(C)C)Oc2cc(C#CC(C)(C)O)ccc2S1(=O)=O	none (no result: PAX8 inh HTS, FXN GAA850 act)
C[C@@H]1CN([C@H](C)CO)C(=O)Cc2cc(NC(=O)Cn3cnnn3)ccc2O[C@H]1CN(C)C(=O)Nc1cccc2ccccc12	none (no result: FXN GAA850 act)
CCOc1ccc(C(=O)NCC(=O)Nc2ccncc2)cc1OCC	none (no result: Env fusion inh)
Cc1cc(C(=O)Nc2ccc3c(c2)C(=O)N(C)[C@H]2CC[C@@H](CC(=O)NCc4ccc(-c5ccccc5)cc4)O[C@H]2CO3)no1	PAX8 inh HTS 91.4 (no result: FXN GAA850 act, F508del corr)
COc1ccc(/C=C2\COc3ccccc3C2=O)c(OC)c1	none
CC(C)(C)C(=O)Nc1ccc(C(=O)OC2CCCCC2)cc1	FXN GAA850 act 10.5 (no result: PAX8 inh HTS, F508del corr, Env fusion inh, EWS-Fli inh)
CCOC(=O)c1ccc2nc(Nc3nc4ccc(F)cc4s3)sc2c1	EWS-Fli inh 80 (no result: F508del corr)
Cc1ccc(S(=O)(=O)Nc2nc3ccccc3nc2Nc2cccc(S(=O)(=O)N3CCCC3)c2)cc1	none
N#C[C@@H]1[C@@H](c2ccc(C#CC3CC3)cc2)[C@H](CO)N1S(=O)(=O)c1ccccc1	none (no result: FXN GAA850 act)
Cc1ccc(C(=O)NC(C#N)=C(Cl)Cl)cc1	EWS-Fli inh 77 (no result: FXN GAA850 act)
CC(=O)N1CC2(C1)[C@H](c1ccc(-c3cccc(F)c3)cc1)[C@H](CO)N2CC1CC1	none (no result: PAX8 inh HTS, FXN GAA850 act, Env fusion inh)
Cc1ccc(S(=O)(=O)NCc2ccncc2)c(C)c1C	Env fusion inh 55.1
O=C(Nc1ccc(F)cc1)N1C[C@@H]2[C@H](c3ccccc31)[C@@H](CO)N2C(=O)c1ccncc1	none (no result: FXN GAA850 act, Env fusion inh)
CO[C@@H]1CN(C)C(=O)c2ccc(NS(C)(=O)=O)cc2OC[C@H](C)N(C)C[C@@H]1C	none (no result: PAX8 inh HTS, FXN GAA850 act, Env fusion inh)
C[C@@H]1CN([C@@H](C)CO)S(=O)(=O)c2ccc(C#CC3CC3)cc2O[C@@H]1CN(C)Cc1ccncc1	none (no result: PAX8 inh HTS, FXN GAA850 act)
O=[N+]([O-])c1cccc(S(=O)(=O)Nc2nc3ccccc3nc2Nc2cccc(S(=O)(=O)N3CCCCC3)c2)c1	Env fusion inh 72 (no result: F508del corr)
N#C[C@H]1[C@@H](c2ccc(C#CC3CCCCC3)cc2)[C@@H](CO)N1C(=O)Cc1ccccn1	PAX8 inh HTS 61 (no result: FXN GAA850 act)
COc1ccc2nc(C)cc(SCC(=O)Nc3c(C)cccc3C)c2c1	EWS-Fli inh 74 (no result: F508del corr)
C[C@H]1CN([C@@H](C)CO)S(=O)(=O)c2ccc(/C=C/c3ccccc3)cc2O[C@H]1CN(C)C(=O)NC1CCCCC1	PAX8 inh HTS 70.2!
Cc1cccc(Cn2cnc3c(nnn3Cc3ccc(Cl)cc3)c2=O)c1	Env fusion inh 60 (no result: PAX8 inh HTS, F508del corr, EWS-Fli inh)
C[C@H]1CCCCO[C@@H](CN(C)C(=O)NC2CCCCC2)[C@@H](C)CN([C@@H](C)CO)C(=O)c2cc(NC(=O)Nc3ccc(C(F)(F)F)cc3)ccc2O1	PAX8 inh HTS 88 (no result: FXN GAA850 act)
Cc1cccc(S(=O)(=O)N2CCCCN3[C@H](CO)[C@@H](c4ccc(C#CC(C)C)cc4)[C@H]3C2)c1	none (no result: FXN GAA850 act, Env fusion inh)
COc1ccc(C(=O)c2cc(OC)c(OC)c(OC)c2)cc1OC	F508del corr 13
O=c1[nH]cnc2c1ncn2C1OC(CO)C(O)C1O (centres undefined)	none
O=C(C[C@@H]1CC[C@H]2[C@@H](COC[C@H](O)CN2Cc2ccc(Oc3ccccc3)cc2)O1)N1CCN(c2ccccc2)CC1	PAX8 inh HTS 64 (no result: FXN GAA850 act)
CC1(C)NC(=O)N(CCOCCOc2cccc(Oc3ccccc3)c2)C1=O	Env fusion inh 60.2 (no result: PAX8 inh HTS, F508del corr, EWS-Fli inh)
COc1ccc(OC)c(C2=CC(=O)C[C@H](c3ccc4c(c3)OCO4)C2)c1	EWS-Fli inh 66
CC(=O)c1cccc(-c2ccnc3c2CC(C(=O)NCc2ccco2)O3)c1 (centres undefined)	F508del corr 13
C[C@@H]1CN([C@@H](C)CO)C(=O)Cc2cc(NC(=O)Nc3ccc(C(F)(F)F)cc3)ccc2O[C@H]1CN(C)Cc1ccc(Cl)c(Cl)c1	PAX8 inh HTS 103.8, EWS-Fli inh 66.7 (no result: FXN GAA850 act)
